Screens deposited in PubChem BioAssay by Paczesny and Yang Labs, IUPUI and University of Michigan.
ST2 IL33 inh: inhibitors of human ST2 (IL1RL1) binding to IL-33, primary screen, biochemical, AlphaLISA; 78,000 tested, 2.3% active; AlphaLISA ST2-Fc/biotin-IL-33 interaction, 1 h; inhibition, % for hits at 17 µM; in the data active means inhibition above about 30%
Target sequence (Q01638 whole entry, looked up): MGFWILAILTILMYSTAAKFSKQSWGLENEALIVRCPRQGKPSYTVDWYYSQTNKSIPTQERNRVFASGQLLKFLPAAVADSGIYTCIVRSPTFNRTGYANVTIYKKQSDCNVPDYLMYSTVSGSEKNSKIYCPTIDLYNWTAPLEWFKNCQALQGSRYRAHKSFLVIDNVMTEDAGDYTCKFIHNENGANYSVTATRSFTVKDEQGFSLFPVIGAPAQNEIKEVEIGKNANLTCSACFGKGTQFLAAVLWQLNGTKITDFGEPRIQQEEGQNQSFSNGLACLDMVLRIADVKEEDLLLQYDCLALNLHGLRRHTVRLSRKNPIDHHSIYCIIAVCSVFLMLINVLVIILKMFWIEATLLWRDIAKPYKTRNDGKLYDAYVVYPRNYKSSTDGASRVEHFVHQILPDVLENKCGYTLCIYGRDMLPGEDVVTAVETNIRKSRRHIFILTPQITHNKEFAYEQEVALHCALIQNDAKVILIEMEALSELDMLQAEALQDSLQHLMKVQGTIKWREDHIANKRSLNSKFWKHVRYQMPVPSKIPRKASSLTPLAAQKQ
The depositor's hits bear a star; i = inactive. The full list was thinned out, with hits kept by preference.

SMILES | ST2 IL33 inh
O=C(O[C@@H]1O[C@@H]2COC(=O)c3cc(O)c(O)c(O)c3-c3c(cc(O)c(O)c3O)C(=O)O[C@H]([C@H]1O)[C@@H]2O)c1cc(O)c(O)c(O)c1 | i
O=C(NCc1ccc2c(c1)OCO2)C1CCC(=O)N1Cc1ccc(F)cc1 (configuration not stated) | i
COc1cc(C(=O)N2CCN(Cc3ccc([N+](=O)[O-])cc3)CC2)cc(OC)c1OC | i
CCCCNc1nc2c(c(=O)n(C)c(=O)n2C)n1Cc1cccc(Cl)c1 | i
Cc1c(NS(=O)(=O)c2ccc3c(c2)C(=O)c2ccccc2-3)c(=O)n(-c2ccccc2)n1C | i
Cc1cccc(-c2noc([C@@H]3C[C@@H](O)CN3CC3CC3)n2)c1 | i
CCC(CC)C(=O)NC1CC(=O)N(c2ccc(Cl)cc2)C1 (configuration not stated) | i
CCc1ccc(CN2CCSCC2)cc1 | i
Cc1ccccc1/C=C1\Sc2ccccc2N(CC(=O)NC(C)c2ccccc2)C1=O (configuration not stated) | 32.0%*
COc1ccc(NC(=O)C(C)(C)Oc2ccc(Cl)cc2)cc1OC | i
CC(C)(C)C1CCC2(CC1)SCC(=O)N2c1ccc(Cl)cc1 (configuration not stated) | 36.0%*
Cc1ccc(Nc2cc(C)nc(Nc3ccc(NC(=O)C4CCCCC4)cc3)n2)cc1 | 30.0%*
O=[N+]([O-])c1cc(C=Nc2ccc(Br)cc2)ccc1Br | i
O=C1c2ccccc2C(=O)N1CC(=O)N1CCc2ccccc21 | i
CCN(CC)c1ccc(N=Cc2ccc(N(CC)CC)cc2O)cc1 | 60.0%*
C=CCc1cc(OC)ccc1OCCN1CCOCC1 | i
Cc1ccc(-c2nc3ncccc3o2)cc1NC(=O)c1ccc(OC(C)C)cc1 | i
O=C(Nc1ccccc1[N+](=O)[O-])c1cccc(S(=O)(=O)N2CCc3ccccc3C2)c1 | 40.0%*
c1cc2c(-c3ccc(CN4CCOCC4)cn3)cc(NC3CCCC3)nc2[nH]1 | i
CNc1ccc(-c2noc([C@@H]3CCCN3C3CCCCC3)n2)cn1 | i
COc1ccc(NC(=O)c2coc(=O)c3ccccc23)c(OC)c1 | i
Cc1ccccc1OCc1nnc(SCC(=O)NCCc2ccccc2)n1C | i
Cc1ccc(Nc2cc(C)nc(Nc3ccc(NC(=O)CC(C)(C)C)cc3)n2)cc1 | i
Cc1ccc(CN2CCC(CN(C)Cc3ccc(OC(C)C)cc3)CC2)o1 | i
CC(C)CCNC(=O)N1CCN(Cc2nc3cccnc3n2-c2cccc(F)c2)CC1 | i
SMILES | ST2 IL33 inh
CC1=C(C(=O)Nc2ccc(Cl)cc2)C(c2ccc([N+](=O)[O-])cc2)n2ncnc2N1 (configuration not stated) | i
COCCN(Cc1cnn(C)c1)C(=O)c1cccc(Cl)c1Cl | i
CCOC(=O)C1=C(C)Nc2nc(SC)nn2C1c1ccc(-c2ncc(-c3ccccc3)o2)cc1 (configuration not stated) | i
CCN(CC)C(=O)CCS(=O)(=O)c1cc(Br)cc2c1N(C(C)=O)CC2 | i
Cn1c(=O)cc(SCC(=O)NCc2ccccn2)c2ccccc21 | i
O=C(Nc1ccc(-c2nc3ccccc3s2)cc1)C(F)(F)F | i
CC(C)CC(C(=O)Nc1cccc(C(F)(F)F)c1)N1C(=O)c2ccccc2C1=O (configuration not stated) | i
Cc1ccc(N=Cc2cccc(C(=O)O)c2O)cc1 | i
Cc1ccc(NCC(=O)c2ccc([N+](=O)[O-])cc2)cc1 | 36.0%*
O=C(CC1CCCCC1)Nc1ccc2c(c1)OCO2 | i
Cc1cc2ccccc2n1CCNC(=O)C1c2ccccc2Oc2ccccc21 | i
CCc1ccc(N2N=C(C)/C(=C/c3ccc(N(C)C)cc3)C2=O)cc1 | 42.0%*
COc1ccc(NC(=O)CCC2CCCN(Cc3csc(C(C)=O)c3)C2)c(C)c1 (configuration not stated) | i
CCCN1CCC[C@H]1c1nc(-c2ccc(N(C)C)nc2)no1 | i
COc1ccc(NC(=O)N2CC[C@H]3CC(=O)N(CCN4CCNC4=O)CC[C@H]3C2)cc1 | 53.0%*
CC(=O)N1N=C(c2ccc(F)cc2)Cn2c1nc1c2c(=O)n(C)c(=O)n1C | 55.0%*
COC(=O)c1ccccc1NC(=O)C1c2ccccc2Oc2ccccc21 | i
CCOC(=O)C(CC)Sc1nc2c(c(=O)n1-c1ccccc1)SCC2 (configuration not stated) | i
O=C(NCCCN1CCN(c2ccc(F)cc2)CC1)C1CCCN1c1nnc(N2CCCC2=O)s1 (configuration not stated) | i
CCSc1nc2c(c(=O)n1-c1ccccc1OC)SCC2 | i
O=c1oc(-c2ccccc2)nc2sc3c(c12)CCCCC3 | 36.0%*
Cc1cccc(-c2cccc(NC(=O)C3CCCN(C(=O)C4=NN(C)C(=O)CC4)C3)c2)c1 (configuration not stated) | i
O=C1[C@@H]2[C@H](C(=O)N1c1ccccc1F)[C@H]1C=C[C@@H]2C12CC2 | i
CCc1ccc(N2C(=O)C3N=NN(CC(=O)Nc4ccc5c(c4)OCCO5)C3C2=O)cc1 (configuration not stated) | i
COc1ccc(NC(=O)NCCc2nc3cccnc3n2-c2ccccc2)cc1 | i
SMILES | ST2 IL33 inh
CC(C)CCNC(=O)c1ccc2c(c1)N(Cc1ccc(F)cc1Cl)C(=O)CS2 | i
NS(=O)(=O)c1ccc(NC(=O)C2CCN(C(=O)Cc3ccccc3)CC2)cc1 | i
N#CC1=C(N)n2c(s/c(=C\c3ccco3)c2=O)=C(C#N)C1c1ccco1 (configuration not stated) | 37.0%*
CC(=O)Nc1ccc(N=Cc2cc(Br)cc(Cl)c2O)cc1 | i
Cc1cccc(C(=O)N(c2cc(C)cc(C)c2)C2C=CS(=O)(=O)C2)c1 (configuration not stated) | i
O=C(Oc1ccc(Br)cc1)c1cc2cc(Br)ccc2oc1=O | i
CC1=CC(=NS(=O)(=O)c2cccc([N+](=O)[O-])c2)C=CC1=O | i
COc1ccc(CC(=O)Nc2ccccc2OC)cc1 | i
COc1cc(C=C2C(=O)OC3(CCCCC3)OC2=O)cc(Br)c1O | i
Cc1ccsc1S(=O)(=O)c1ccccc1 | i
Nc1ncnc(Nc2ccc(Oc3ccccc3)cc2)c1[N+](=O)[O-] | i
Cc1nc2cc(OCc3cc(C(=O)NCc4cc(F)ccc4C)no3)ccc2s1 | i
O=S(=O)(NCc1nc2cccnc2n1Cc1ccccc1)c1ccc(F)c(Cl)c1 | i
O=C(c1cccn2c(=O)c3sccc3nc12)N1CCN(Cc2ccc3c(c2)OCO3)CC1 | i
O=C(CN1C(=O)/C(=C\c2cccc(Cl)c2)Sc2ccccc21)NCCCN1CCOCC1 | 32.0%*
CN1C[C@@H](NC(=O)Nc2cccc(F)c2)C[C@H]1c1nc(-c2ccc(F)cc2)no1 | 36.0%*
O=[N+]([O-])c1ccc(Sc2c(-c3ccccc3)nc3sccn23)cc1 | 32.0%*
COC(=O)CCCNC(=O)Cn1cnc2sc3c(c2c1=O)CCCC3 | i
CC(c1ccccn1)N(C)Cc1ccc(C(F)(F)F)nc1 (configuration not stated) | i
O=C1Nc2ccccc2N(O)N1c1cccc(C(F)(F)F)c1 | i
OC1(C#CC#CC2(O)CCCCC2)CCCCC1 | i
COc1ccc([C@H]2OC[C@H]3[C@@H]2CO[C@@H]3c2ccc(OC)c(OC)c2)cc1OC | i
c1cc2c(-c3ccc(NC4CCCC4)nn3)cc(NC3CCNCC3)nc2[nH]1 | 40.0%*
O=c1[nH]c2ccc(S(=O)(=O)NCC3COc4ccccc4O3)cc2s1 (configuration not stated) | i
COc1cccc(NC(=O)/C(C#N)=C\c2cn(Cc3ccc(C)cc3)c3ccccc23)c1 | 30.0%*
CC(=O)N1c2ccc(S(=O)(=O)N3CCOCC3)cc2CC1C(=O)NCCN1CCCC1 (configuration not stated) | i
COc1ccc(S(=O)(=O)Nc2ccc(S(=O)(=O)Nc3cc(OC)ccc3OC)cc2)cc1 | 49.0%*
Cc1ccc(N2CCN(S(=O)(=O)c3ccc4c(c3)CCC(=O)N4)CC2C)cc1 (configuration not stated) | i
COc1ccc(Nc2cc(C)nc(Nc3ccc(NC(=O)c4ccc(F)cc4)cc3)n2)cc1 | i
